Screening results: PubChem, National Center for Advancing Translational Sciences (NCATS)
Compounds with a hit are over-represented: about 7.4% of the library has one in this group of screens.
NPC1 promoter act: activators of NPC1 promoter | Huh7 NPC1 promoter luciferase reporter, 24 h | Potency, µM (titrated, usually from 9.22 µM), for the others: at the top dose activation, usual class: activators | 320,000 compounds, 2.4% hits | AID 485313; note: % of control where 0% means no effect; nearly all actives have a fitted effect of over 60% in size
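Huh7 cells stably carrying NPC1 promoter–luciferase, plated in Opti-MEM with 10% FBS for 2 h, were exposed to compound in DMSO for 24 h at 37 °C; luciferase reagent was added for 10 min and luminescence read.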
Rab9 promoter act: activates the Rab9 promoter. Huh7 Rab9 promoter-luciferase reporter, luminescence, 24 h. Potency, µM (series often up to 9.22 µM), inactives show top-dose activation, negative = inhibition, actives largely listed as activators. 320,000 compounds, 2.8% hits; note: % of control where 0% means no effect; nearly all actives have a fitted effect of over 60% in size
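Measured in stably transfected Huh7 cells bearing a Rab9 promoter–luciferase construct: 24 h compound treatment at 37 °C, followed by luminescence detection.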
FLuc modulator: inhibits or activates purified firefly luciferase, miR-21 counter-screen; AID 588342; Potency, µM (doses to about 57.5 µM), inactives show top-dose activity change, negative = inhibition, hits mostly inhibitors; 360,000 compounds, 6.9% hits; P08659; purified FLuc, Km substrates, luminescence inhibition;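 note: plate controls were vehicle for no effect and reference inhibitor for full effect; nearly all actives have a fitted effect of over 55% in size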
Target sequence (P08659 whole entry, looked up): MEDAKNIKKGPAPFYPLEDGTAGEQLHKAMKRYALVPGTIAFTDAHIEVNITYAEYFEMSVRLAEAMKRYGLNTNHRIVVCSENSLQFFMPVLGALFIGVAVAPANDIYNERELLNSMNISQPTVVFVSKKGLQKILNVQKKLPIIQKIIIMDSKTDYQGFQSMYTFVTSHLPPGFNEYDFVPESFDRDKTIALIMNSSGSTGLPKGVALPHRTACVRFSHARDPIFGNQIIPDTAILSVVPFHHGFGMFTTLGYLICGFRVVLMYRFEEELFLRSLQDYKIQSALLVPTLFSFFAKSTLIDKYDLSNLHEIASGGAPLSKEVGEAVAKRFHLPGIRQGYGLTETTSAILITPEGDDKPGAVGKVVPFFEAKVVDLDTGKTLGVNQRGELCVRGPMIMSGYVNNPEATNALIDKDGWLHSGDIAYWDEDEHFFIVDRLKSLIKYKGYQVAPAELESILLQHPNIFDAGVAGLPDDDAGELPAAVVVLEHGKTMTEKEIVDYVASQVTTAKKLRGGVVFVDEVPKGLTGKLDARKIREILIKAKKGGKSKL
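Purified P. pyralis luciferase (10nM final) with 10uM D-luciferin and 10uM ATP (Km levels) in 50mM Tris acetate pH 7.5, 10mM Mg acetate, 0.01% Tween-20, 0.05% BSA; qHTS 6-point titration, ~60 µM downward; luminescence read.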
ELG1 genotoxic: induces genotoxicity in HEK293T cells with luciferase-tagged ELG1 | AID 504466 | 330,000 compounds, 1.3% hits | Potency, µM (titrated, usually from 46 µM), without a hit: top-dose activity change, positive = activation, actives largely listed as activators | HEK293T ELG1-luciferase reporter, luminescence, 16 h; note: % of control where 0% means no effect; nearly all actives have a fitted effect of over 60% in size
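DMSO vehicle served as control against compound-treated ELG1-luciferase HEK293T cells; exposure lasted 16 hr at 37 °C and 5% CO2, followed by ONE-Glo luminescence detection after 30 min.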
SMN2 splice up: enhancers of SMN2 splice variant expression; HEK293 SMN2-luciferase splicing reporter, luminescence, 30-36 h; Potency, µM (doses to about 46.1 µM), inactives show at the highest dose activity change, positive = activation, most hits filed as activators; 210,000 compounds, 2.8% hits; AID 1458; note: % of control where 0% means no effect; nearly all actives have a fitted effect of over 55% in size
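HEK293 cells carry an SMN2 minigene-luciferase reporter in which exon 7 inclusion puts luciferase in frame. Cells were seeded at 2000 cells/well, attached for 10-12 hours, then exposed to compounds for 30-36 hours at 37C before ONE-Glo luminescence.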
An asterisk follows results filed as active; ? = inconclusive; · = no result given; [ ] = another dose, or the depositor's remark. Calls come from the whole dose curve; as a rule, active = well fitted curve in the direction sought with a large enough effect; inconclusive = small, poorly fitted or top-dose-only effect, or another doubt; inactive = no such curve, though single readings can be large; an effect the other way counts as inactive or inconclusive. Potency is the fitted concentration of half-maximal effect.

SMILES	NPC1 promoter act	Rab9 promoter act	FLuc modulator	ELG1 genotoxic	SMN2 splice up
CCOc1ccc(Nc2ncnc3c2cnn3-c2ccc(F)cc2)cc1	·	·	6%	·	·
Cc1c(CCC(=O)N2CCC[C@H]2C(=O)O)c(=O)oc2cc3oc4c(c3cc12)CCCC4	19%	-4%	12µM*	?	·
C/C(=N\O)c1cc(Cl)ccc1O	1%	0%	-12%	2%	·
COc1ccc(/C=N/N=C(\N)c2nonc2N)cc1OC	?	?	?	0%	109%
COc1ccc(OC)c(NC(=O)CC(=O)Nc2ccc3nc4n(c(=O)c3c2)CCCCC4)c1	·	·	?	·	-18%
CCOC(=O)/C=C/COc1ccccc1[N+](=O)[O-]	15%	?	15µM*	22%	24%
COC(=O)CC(NC(=O)c1ccc(C)cc1)c1ccccc1 (stereo not drawn)	2%	5%	3.8µM*	8%	-4%
Cc1cc(Cl)ccc1NC(=S)N1CCN(C(=O)c2ccco2)CC1	1%	10%	3%	-3%	·
Cc1nc2ccn(Cc3ccco3)c(=O)c2cc1C(=O)NCc1ccc(Cl)cc1	·	·	-1%	·	·
COc1cc(/C=N/NC(=O)c2cccc(NC(=O)c3ccccc3)c2)ccc1O	16%	20%	9.5µM*	-8%	·
CCC(C)NC(=O)CCC(=O)Nc1ccc2nc(N3CCOCC3)cc(C)c2c1 (stereo not drawn)	30%	28%	?	5%	?
O=C(CSc1nc2c(c(=O)[nH]1)CN(Cc1ccc(F)cc1)CC2)Nc1cccc(C(F)(F)F)c1	·	·	1%	·	·
O=C(Cn1cnc2ccccc2c1=O)c1ccccc1	15%	11%	?	11%	?
COc1ccc(NC(=O)CCCn2c(=O)c3cccn3c3ccccc32)c(OC)c1	·	·	0.85µM*	·	·
O=C(O)/C(=C\c1ccc(-c2ccccc2[N+](=O)[O-])o1)c1ccccc1	1%	6%	21µM*	4%	·
COc1cc(-c2noc(-c3ccc(NCc4ccccc4)c([N+](=O)[O-])c3)n2)cc(OC)c1OC	·	·	15µM*	·	·
Cc1ccc(CN(C(=O)c2cc3ccccc3oc2=O)C2CCS(=O)(=O)C2)cc1 (stereo not drawn)	?	?	17µM*	23%	4%
Cc1cccc(NC(=O)NCc2ccc3[nH]c(C)cc3c2)c1	?	?	19µM*	?	17%
N/C(=N\N=C\c1cccc(O)c1)c1nonc1N	?	?	1.9µM*	?	18%
Nc1ccc(-c2nnn(Cc3ccccc3F)n2)cc1	?	?	15µM*	?	·
COC(=O)CNC(=O)c1cccc(Cl)c1	-3%	-2%	-2%	0%	8%
Cc1ccc(NC(=O)C(=O)NCc2ccc(Cl)cc2)cc1	·	·	-1%	·	-16%
CCOc1cccc2cc(-c3cn4cc(C)ccc4n3)c(=O)oc12	0.63µM*	0.56µM*	0.12µM*	?	2.8µM*
O=C(Nc1nc(-c2ccccn2)cs1)C1CCCC1	29%	?	24µM*	0%	30%
Cc1ccc2nc(SC(C)C(=O)N3CCOCC3)[nH]c2c1 (stereo not drawn)	2.5µM*	3.2µM*	24µM*	?	20µM*
SMILES	NPC1 promoter act	Rab9 promoter act	FLuc modulator	ELG1 genotoxic	SMN2 splice up
O=C(NC1CCCC1)c1cnn(-c2ccc(F)cc2F)c1C1CCNCC1	·	·	0%	·	·
O=P(O)(O)OP(=O)(O)O	·	·	·	·	1%[9.22 µM]
Cc1cc(OCC(=O)NCC2(N3CCOCC3)CCCCC2)ccc1Cl	·	·	-8%	·	·
COc1cc2c(cc1OC)n(Cc1cccc(C(F)(F)F)c1)c(=O)n1nc(-c3ccccc3)nc21	·	·	-7%	·	-13%
CCCn1c(O)c(C=Nc2ccccc2)sc1=S	14%	?	21µM*	?	·
COc1ccccc1OCCSc1nc2ccccc2n1CCO	1%	1%	17µM*	-1%	·
CCCN(C(=O)c1ccc(N(C)S(=O)(=O)c2ccc(C)cc2)cc1)C1CCS(=O)(=O)C1 (stereo not drawn)	-3%	0%	-2%	0%	·
COc1ccc(CNC(=O)C/C(C)=N/NC(=O)COc2cccc(C)c2)cc1	-2%	4%	-6%	6%	1%
O=C(N/N=C/c1cccc(O)c1)c1csc2ccccc12	16%	-5%	21µM*	16%	0%
